BoNT A protease – inhibitors of Botulinum neurotoxin A light chain protease | inhibition, % at 10 µM | AID 588499 | 360,000 tested, 0.17% active | multiplex microsphere protease substrate cleavage, flow cytometry
MazEF act – activators of E. coli MazEF toxin-antitoxin RNase; P0AE70; 350,000 tested, 0.32% active; activation, % at 20 µM; FAM/BHQ RNA-DNA oligo cleavage fluorescence, 5 h; in the data active = activation above about 50%
Target sequence (P0AE70 whole entry, looked up): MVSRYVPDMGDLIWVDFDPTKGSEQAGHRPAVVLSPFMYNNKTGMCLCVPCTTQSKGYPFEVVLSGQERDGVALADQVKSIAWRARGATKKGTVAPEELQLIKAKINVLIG
Bead autofluor – counter-screen for toxin protease inhibitors: compound fluorescence; fluorescence intensity (test concentration not listed); 360,000 tested, 3.1% active; AID 624483; compound autofluorescence counterscreen, microsphere flow cytometry; stronger effect = higher value; in the data active = fluorescence intensity above about 16000
BoNT F protease – blocks Botulinum neurotoxin F light chain protease | inhibition, % at 10 µM | Multiplex microsphere protease cleavage assay, flow cytometry | 360,000 tested, 0.22% active; in the data active = inhibition above about 35%, passing the limit was not always enough
Anthrax LF inh2 – anthrax lethal factor protease inhibition | multiplex microsphere protease cleavage assay, LF | inhibition, % at 10 µM | P15917 | AID 588501 | 360,000 tested, 0.12% active
Hits are given with their value. In the library only some 3.7% were active in any assay of this set; here they are far more common. Cut-off read from the data, not from the text of the source, unless noted: active = inhibition above about 30%; inconclusive = no clear call, values can overlap the other calls; inactive = below that.

What do the screens show for `COC(=O)c1ccccc1NC(=O)C1CCCN(S(=O)(=O)c2ccccc2)C1` (centres undefined)?
BoNT A protease: inconclusive; MazEF act: inactive; Bead autofluor: 19578; BoNT F protease: inactive; Anthrax LF inh2: inactive

What do the screens show for `Cc1ccc(C(=O)NCc2ccc(N3CCN(C(=O)OC(C)(C)C)CC3)cc2)cc1`?
BoNT A protease: inconclusive; MazEF act: inactive; Bead autofluor: 23049; BoNT F protease: inactive; Anthrax LF inh2: inactive

Results for Cc1nn(C(C)c2n[nH]c(=S)n2-c2cccc(Cl)c2)c(C)c1[N+](=O)[O-] (centres undefined) ?
BoNT A protease: inactive; MazEF act: inactive; Bead autofluor: 18732; BoNT F protease: inactive; Anthrax LF inh2: inactive

How did CC1(C)CC(N2CCOCC2)=CC(=[N+]2CCOCC2)C1 do in these assays?
BoNT A protease: inactive; MazEF act: inactive; Bead autofluor: inactive; BoNT F protease: inactive; Anthrax LF inh2: inactive

Results for CCN(CC(=O)Nc1ccccc1C(F)(F)F)C(=O)Cc1ccccc1 ?
BoNT A protease: inactive; MazEF act: inactive; Bead autofluor: inactive; BoNT F protease: inactive; Anthrax LF inh2: inactive

What do the screens show for `O=C1NC(=O)N(Cc2ccccc2Cl)C(=O)/C1=C/N1CCOCC1`?
BoNT A protease: inactive; MazEF act: inactive; Bead autofluor: 23148; BoNT F protease: inactive; Anthrax LF inh2: inactive
